# An excerpt weighted towards active compounds, which were near 27% of everything screened.
# CYP2C9 inh: inhibitors of human CYP2C9. P11712. inhibition, % at 5 µM. 96,000 compounds, 20% hits. CYP2C9 Supersomes, luciferin-H conversion, luminescence;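 active = blocking of liver enzyme CYP2C9 beyond about 50% at 5 µM, limit read from the data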
# Cav32 inh: human Cav3.2 channel inhibition, primary screen; Cav3.2-expressing cells, Fluo-4 calcium fluorescence FDSS; hits give low values; B-score at 10 µM; 100,000 compounds, 4% hits; O95180;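 active = single-dose well whose peak fluorescence ratio is a statistical outlier from its plate by either plate-standardised score or position-corrected B-score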
# CYP2C9 activ: CYP2C9 (human) activation. activation factor at 5 µM. 96,000 compounds, 1.4% hits. AID 1024. recombinant CYP2C9, luciferin-H conversion, luminescence; hits give high values; factor 1 = untreated enzyme, 0 = blocked;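 active = activation factor of 2 or more for CYP2C9 at a 5 µM dose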;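 also: 0 = sulfaphenazole-blocked wells and 1 = vehicle-only wells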
# CYP2C19 inhib: blocks human cytochrome P450 2C19. P33261. CYP2C19 Supersomes, luciferin-H EGE luminescence, 30 min. inhibition, % at 5 µM. 96,000 compounds, 21% hits. AID 778;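 active = CYP2C19 inhibition above a set limit at 5 µM in the primary screen, cut at about 50% in these data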;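 also: plate controls were negative control wells for no effect and 2.5 mM tranylcypromine positive control for full effect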
# Target sequence (P33261 whole entry, looked up): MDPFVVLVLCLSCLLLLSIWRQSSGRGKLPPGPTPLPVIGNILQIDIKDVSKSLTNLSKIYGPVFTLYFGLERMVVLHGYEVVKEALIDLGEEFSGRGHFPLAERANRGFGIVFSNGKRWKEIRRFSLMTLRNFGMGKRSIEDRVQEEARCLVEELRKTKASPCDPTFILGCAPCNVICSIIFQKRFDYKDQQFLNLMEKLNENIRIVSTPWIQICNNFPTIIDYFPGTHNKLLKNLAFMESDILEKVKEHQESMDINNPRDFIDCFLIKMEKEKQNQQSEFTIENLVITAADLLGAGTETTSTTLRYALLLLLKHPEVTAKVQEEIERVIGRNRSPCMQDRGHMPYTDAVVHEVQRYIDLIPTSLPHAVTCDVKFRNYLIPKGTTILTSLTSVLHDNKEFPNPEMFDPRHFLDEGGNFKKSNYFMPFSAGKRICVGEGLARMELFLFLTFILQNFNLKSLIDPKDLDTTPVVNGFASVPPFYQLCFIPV
# CYP2C19 act: cytochrome P450 2C19 (human) activation; P33261; recombinant CYP2C19, luciferin-H EGE luminescence; hits give high values; 0 = fully inhibited enzyme, 1 = untreated enzyme; activation factor at 5 µM; 96,000 tested, under 10 active; AID 1025;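 active = activation factor of at least 2 at 5 µM in the primary screen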;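 also: 0 = wells with 2.5 mM tranylcypromine and 1 = vehicle-only wells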
# An asterisk follows results filed as active; . = not tested or not shown.
SMILES,CYP2C9 inh,Cav32 inh,CYP2C9 activ,CYP2C19 inhib,CYP2C19 act
COC(=O)CSC1=C(C#N)C(c2cccc(F)c2)CC(=O)N1 (stereo not given),44,.,0.6,28,0.7
Cn1c(SCc2nc3ccccc3c(=O)[nH]2)nnc1-c1ccco1,-4,-0.0031,1,51*,0.5
CCOc1ccccc1N1C(=O)c2cccnc2C1=O,30,0.8,0.7,11,0.9
CN(C)/C=c1\sc2c(C#N)cc(C(=O)c3ccc(Br)cc3)n2c1=O,-2,-6.9*,1,-5,1.1
Cc1ccc(C(C(=O)NC(C)(C)C)N(C(=O)c2csnn2)c2ccccc2F)o1 (stereo not given),4,0.57,1,7,0.9
CCN1C(=O)c2cccc3c(S(=O)(=O)NCCCN4CCOCC4)ccc1c23,46,0.64,0.5,54*,0.5
CC(C)OCCCN1CN(S(=O)(=O)c2ccccc2)c2nc3ccccc3nc21,98*,0.38,0,85*,0.1
Cc1ccccc1NC(=S)NC(NC(=O)C(C)(C)C)C(Cl)(Cl)Cl (stereo not given),97*,-0.8,0,23,0.8
CC(=O)C1=NN(c2ccccc2)C(c2cccs2)N1c1ccccc1 (stereo not given),49,-1.6,0.5,25,0.8
CC(C)Oc1ccc(Cc2c(O)nc(NCCCN(C)C)[nH]c2=O)cc1,.,0.9,.,.,.
CSc1nc2sc3c(c2c2nnnn12)CCCC3,22,-0.5,0.8,10,0.9
COCCn1c(SCc2cccnc2)nnc1-c1c[nH]c2ccccc12,55*,-0.019,0.4,75*,0.2
Cc1cc(C)n(CC(=O)Nc2ccccc2)n1,-6,1.1,1.1,10,0.9
COCCNC(=O)CSc1nc2cc(OC)c(OC)cc2c(=O)n1Cc1ccco1,83*,2.2,0.2,28,0.7
COc1ccc(C(c2nnnn2Cc2ccccc2)N2CCN(c3nc4ccccc4s3)CC2)cc1 (stereo not given),63*,-4.8*,0.4,54*,0.5
CCc1cn(S(=O)(=O)c2ccccc2OC)nc1N,-80,1,1.8,50*,0.5
CS(=O)(=O)c1ccc2nc(NC(=O)CCC(=O)c3cccs3)sc2c1,25,0.53,0.7,-2,1
Cc1ccc(-c2cc([C@H]3[C@H]4C=CC[C@@H](C)[C@@H]4C(=O)N3Cc3ccccc3)ccc2F)cc1,.,-0.69,.,.,.
COc1ccc(S(=O)(=O)n2nc(-c3cc(OC)c(OC)c(OC)c3)cc2N)cc1OC,.,0.65,.,.,.
O=C1CC(N2CCN(C3CCc4ccccc4C3)CC2)C(=O)N1c1ccccc1 (stereo not given),.,-1,.,.,.
CCCCc1c(O)nc(SCC(=O)N2CCOCC2)n(-c2ccccc2C)c1=O,-13,-0.81,1.1,-9,1.1
CCOc1ccc(-c2cc(CCCC(=O)NCc3ccco3)no2)cc1,19,-0.6,0.8,2,1
O=C(CSc1ncn[nH]1)Nc1nc(-c2ccccc2)cs1,32,0.41,0.7,64*,0.4
CCOC(=O)CCN(Cc1cccs1)S(=O)(=O)c1ccc(Cl)cc1,43,-3.1,0.6,68*,0.3
COc1cc(/C=N/NC(=O)CCc2c(C)n[nH]c2C)ccc1O,30,-0.66,0.7,8,0.9
SMILES,CYP2C9 inh,Cav32 inh,CYP2C9 activ,CYP2C19 inhib,CYP2C19 act
Cc1cc(=O)oc(C)c1C(=O)Nc1ccc(Cl)cn1,-18,-0.029,1.2,-17,1.2
CCOC(=O)c1c2n(c3ccc(OC(C)=O)cc13)CCC2,-13,1.1,1.1,-1,1
COCCn1nnnc1CN1CCC(C)CC1,.,0.061,.,.,.
CCn1c(CCNC(=O)c2cccs2)nnc1SCC(=O)NC1CCCCC1,-1,0.53,1,0,1
Cc1cn(Cc2ccccc2)c(=O)[nH]c1=O,9,0.57,0.9,12,0.9
C/C(=C\C(=O)c1ccc(Cl)cc1)Nc1ccc(Br)cc1,.,-1.5,.,.,.
CC(=O)ON1C(C)(C)Cc2noc(N)c2C1(C)C,1,-0.43,1,-5,1.1
Cc1ccc(S(=O)(=O)/N=C(\CN2CCCCC2)N2CCOCC2)cc1,53*,1.1,0.5,64*,0.4
O=C(c1ccc(F)cc1)N1C2CCC1CC(O)(c1ccccc1F)C2 (stereo not given),26,0.35,0.7,53*,0.5
CCN(C(=O)COc1ncnc2ccc(Br)cc12)C1CCS(=O)(=O)C1 (stereo not given),-10,1.3,1.1,-11,1.1
CC(=O)N(CC(=O)O)c1ccccc1C(=O)O,-6,0.7,1.1,-6,1.1
O=C(CN(c1ccc(Cl)cc1)S(=O)(=O)c1ccccc1)N/N=C/c1ccco1,82*,-6*,0.2,98*,0
COc1ccc(-c2cc3nc(C)cc(N4CC(C)CC(C)C4)n3n2)cc1 (stereo not given),.,0.27,.,.,.
CCSc1nc2cc(OC)c(OC)cc2c(=O)n1CC,52*,-0.43,0.5,36,0.6
CCC(C)(C)n1nnnc1C(c1ccc2ncccc2c1)N1CCN2CCCC2C1 (stereo not given),3,0.52,1,59*,0.4
COc1ccc(CNC(=O)C(C#N)c2nc3ccccc3nc2N2CCN(C)CC2)cc1 (stereo not given),46,0.73,0.5,58*,0.4
C=C(C(=O)O)C1CCC2(C)CCCC(C)(O)C2C1 (stereo not given),.,-0.013,.,.,.
Cc1ccc(OCc2nn3c(-c4n[nH]c5c4CCC5)nnc3s2)cc1,18,.,0.8,8,0.9
Cn1c(SC2CCCCC2=O)nnc1-c1ccncc1 (stereo not given),16,0.066,0.8,70*,0.3
CCOC(=O)C(=Cc1ccc(OCc2ccc([N+](=O)[O-])cc2)c(OC)c1)C(=O)OCC,53*,-0.11,0.5,-2,1
CCOC(=O)c1c2ccc(OCC(=O)N/N=C/c3ccc(C)cc3)cc2n2ccccc12,65*,.,0.3,36,0.6
O=[N+]([O-])c1cccc(/C=N/Nc2cc(Cl)nc(-c3ccccc3)n2)c1,18,-0.1,0.8,4,1
O=C(O)c1cn[nH]c1-n1cnnn1,-33,0.21,1.3,-18,1.2
CC1CCN(C(=S)c2ccc(O)cc2)CC1,-9,1.5,1.1,45,0.5
CCC(=O)Nc1nc(C)c(C(=O)NC2CCCCC2)s1,.,0.52,.,.,.
SMILES,CYP2C9 inh,Cav32 inh,CYP2C9 activ,CYP2C19 inhib,CYP2C19 act
COc1ccc(C(=O)N2CCC(=O)N(C(CO)Cc3ccccc3)CC2)cc1 (stereo not given),.,0.072,.,.,.
CCCC(=O)NC(=S)Nc1ccccc1C(F)(F)F,50*,-0.63,0.5,55*,0.5
CCC(=O)Nc1ccc(C(=O)CSc2nc3ccccc3cc2CC)cc1,88*,1.2,0.1,3,1
Cc1c(Cl)cccc1N1C(=O)CC(N(O)c2ccccc2)C1=O (stereo not given),-156,-3.8,2.6*,94*,0.1
Cc1ccnc(N2CCC(C(=O)Nc3cccc(C(F)(F)F)c3)CC2)n1,4,-1.6,1,91*,0.1
CCOC(=O)c1c(NC(=O)CSc2nnc(-c3c[nH]c4ccccc34)n2CCOC)sc2c1CCCCC2,.,-2.8,.,.,.

# From PubChem BioAssay
